Over roughly 33,000 sequences, “E-score (-0.5 to 0.5)” has its median near -0.035; the highest 2% begin near 0.34. Shown is part of a subset that was picked to be rich in the highest values.
These sequences were tested against T1, Mot3 (UniProt P54785) (assay: PBM E-score (8-mer binding enrichment) (E-score (-0.5 to 0.5)); higher = stronger / more preferred TF binding). Details: protein concentration: 200 nM; construct: GST-full length.
T1 sequence: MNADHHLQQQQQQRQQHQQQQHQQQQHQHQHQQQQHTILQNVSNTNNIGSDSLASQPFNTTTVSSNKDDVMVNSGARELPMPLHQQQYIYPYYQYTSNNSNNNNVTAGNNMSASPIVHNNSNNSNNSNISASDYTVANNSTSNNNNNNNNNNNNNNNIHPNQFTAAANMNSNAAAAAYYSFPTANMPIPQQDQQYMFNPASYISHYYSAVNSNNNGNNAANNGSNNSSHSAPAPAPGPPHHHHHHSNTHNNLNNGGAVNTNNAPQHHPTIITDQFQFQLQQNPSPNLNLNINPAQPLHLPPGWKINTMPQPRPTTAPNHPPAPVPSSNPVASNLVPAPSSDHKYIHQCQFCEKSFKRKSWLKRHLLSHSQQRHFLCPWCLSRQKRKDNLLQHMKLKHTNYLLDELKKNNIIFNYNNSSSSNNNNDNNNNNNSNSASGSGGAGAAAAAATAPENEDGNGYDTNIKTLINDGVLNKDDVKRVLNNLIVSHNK
Outline: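 For each ungapped eight-base word taken together with its reverse complement, the Universal PBM Analysis Suite assigned an E-score. Binding data came from GST-tagged yeast transcription factors, applied at about 100-200 nM, on universal all-10-mer Agilent arrays made double-stranded by primer extension. Fluorescent anti-GST marked bound protein, and scans were normalised with masliner.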

Sequence	PBM E-score
GGGAACCA	-0.175
GCGTAATA	0.308
TGAAGGCA	0.483
ATTAGGCG	-0.0797
AGAAGGAC	-0.198
CAGTGGCG	-0.266
CTGCAGCA	-0.0262
ACTAGGCG	0.168
ACAGGTAG	-0.0129
GCAGACAC	-0.00428
GATCTCTA	-0.137
GCCGTGGA	-0.169
ATAGCGCC	0.228
CTAATTAC	0.289
CCGGGGTC	-0.135
GTGTAACA	0.343
ACCTGTTA	0.167
CTCTGTAC	0.0774
ACTCGCCC	-0.179
CTTGTTAC	0.158
CTTACAAA	0.15
CTAGACAC	0.0958
ATGAACGG	0.0117
ACGTGTTG	0.338
GACGATCC	-0.0936

Sequence	PBM E-score
AGTGTCGC	-0.0232
GCGTGTAA	0.431
GCGTAAAA	0.314
ATGGAAGC	-0.191
AATGAGCC	-0.238
ATACCTAC	0.156
AATCCATC	-0.21
ACCATTTC	-0.123
CCGAGGCA	0.308
GGAGGCGA	-0.194
AAAGGCTT	-0.0548
ATTTTACA	0.336
AGTTGGAC	0.0582
AGGTCTTC	-0.0921
CCTCGAGG	-0.336
AGGAACAT	0.422
CAAAGCCC	-0.0136
GACAGGAC	-0.231
ATAGGTGC	0.24
CGGAAAGC	-0.151
GTGACACA	0.0545
ATAGGAAT	-0.00642
CAGGTAAA	0.383
GACATATA	0.125
ATCATGTA	0.392

Sequence	PBM E-score
CGGTAATC	-0.149
AGGGCACA	0.3
CGCATGGA	-0.0319
ACACGCGA	0.292
CAGGTAAC	0.39
AGGGTAGG	0.0464
ACAGGCGG	-0.015
TACAAGCA	0.284
AGGCAGAT	0.0714
AGGCATAG	0.274
AAGCACGG	0.0983
ACCAACCG	-0.16
ACTGGGCG	-0.198
GCTACCTA	0.0719
AGTTAGAG	-0.21
ACGTGTCG	0.24
CTAGGAAG	-0.108
ATTTCCAG	0.0581
AGCAAGAA	-0.0228
CAAGTTGC	0.144
AACACGGA	0.252
ATCCACGG	-0.0193
GCGGTTCC	0.0435
ACGTAAAC	0.251
GCCAAAGA	-0.0826

Sequence	PBM E-score
CTAAGGAA	0.366
AGGAAAGG	0.371
GCTAACTA	0.00452
ACAGCGGC	-0.112
ACGTGTAA	0.414
AAAACATG	0.351
GGGTTCTA	-0.176
GCGGGTCA	0.0734
AGGGCAAG	0.13
ATACACGG	0.375
GACAGGGA	-0.089
CTGAATGA	0.00529
AAGGAACT	0.416
GGGAACAC	0.0104
ATGGATTG	0.0625
AAGGTAGT	-0.0675
CAGGCATG	0.358
CAGGCAAG	0.491
GGAGCCAA	-0.117
GTCTGTAA	0.149
CGATTACA	0.357
ACAAAAGA	0.166
AGCGCTTG	-0.185
GAAAAGCC	-0.338
AGAGGCAA	0.409

Sequence	PBM E-score
CCACACCC	-0.133
AAAGGCAT	0.39
CAAGCAGC	-0.0458
CAGATCGA	-0.213
TAGAGGGA	-0.0707
ATCAACAG	0.0788
GTTGCCTA	0.488
TGGTGTAA	0.186
CTGAGGCA	0.257
AAGGCAGA	0.0903
GGGCAACC	-0.175
ATTAAGGA	0.0441
TTACCTAA	0.285
ATTACAAG	0.388
CACAGAAG	-0.00641
ACAGCCAT	0.172
ACAACCAA	0.00653
CGTTCCTA	0.455
CAAGGCGC	0.191
GTGAAAAA	0.155
ACAGTTCT	-0.132
AATACACG	0.394
TTACAGAA	0.106
ACCCGACA	-0.0489
AGAGAATC	-0.0691

Sequence	PBM E-score
GGGAAATA	0.0874
GGTAGGGA	-0.104
GGCCGAAA	-0.186
CCGTGTGA	0.277
ACAGGCTG	0.0165
GGTTCCTA	0.454
CTTTTTAC	0.21
GTGAAGTA	0.0411
CGGAACGC	-0.0837
AAGGGAAA	0.0842
ACCATGTA	0.404
TAGAGGAA	-0.0809
AGGCAAGC	0.489
CGCCTACA	0.224
TGTCAAAA	0.241
AACACACG	0.266
ACGGCAGG	-0.17
ATCAATAA	0.0626
AAGGGCAA	0.127
CTGTGTAA	0.41
CCTGTAAA	0.335
CGCGTTAG	0.187
CCAAGTCG	-0.155
AAATGTAA	0.346
AAGGAAAG	0.441

Sequence	PBM E-score
CACACGAA	0.165
ATGTAGGA	0.158
GGCACGAA	0.271
CCCATGTC	0.0657
GCAGGTAA	0.385
CCATGTAG	0.346
TCTTAACA	0.346
CTCGCCAA	-0.0783
ATGTTAAG	0.37
CATGTAAG	0.398
CCAGGCCC	-0.101
GCATGACA	0.116
AGTAGGAA	0.403
ATTGTGTA	0.346
CGACACGC	0.157
GCTTGTAA	0.318
CGTGTCAC	0.157
ATGGGAGC	-0.193
ATCCTGAA	0.0408
CTTGAAAG	0.0362
AAGGCAAC	0.487
ACAGTCAT	-0.0548
CTTTGTAC	0.193
GTGCCTAA	0.49
CTGAGGTC	-0.255

Sequence	PBM E-score
GCCGTGTA	0.349
ACATGCCA	0.304
ATAATTAC	0.258
GCCCAACA	0.146
AGGTACCT	0.434
GGGTAGTA	-0.109
TATTTACA	0.386
CTAACCCA	-0.0185
GCCATGCA	-0.135
CATTTGGG	-0.173
ACGAAACT	-0.0505
ACATGATG	0.241
AAAAGGCG	0.278
CTCTAGCA	-0.0349
AAGATCTC	-0.0117
ATGTGTAG	0.303
CGATACTC	-0.259
GGTGTTTA	0.0636
CGCACTGC	-0.0709
GTACAGGA	0.343
CAACTGAG	0.00667
AATTTTAG	0.004
TACCTACA	0.381
AGGGTAAT	-0.0805
CATTGTGA	-0.0102

Sequence	PBM E-score
CTTGGATA	-0.039
CTAGGTAA	0.182
GTAGGTTA	0.22
CTTTCCCA	-0.0799
CAGTGCGC	-0.292
GGCGTTAA	0.149
CTAGGCTA	-0.18
CCCATCTC	-0.269
AGTGCCCA	0.137
GTCCGGAC	0.0843
CGTATGCA	-0.0506
CAAGGAAG	-0.00272
CCATCTCC	-0.26
GACATGAA	0.274
ATGAGGCG	-0.119
AGGTCGAG	-0.141
AACCTGAC	-0.0317
CCAGGAGA	-0.238
AGAAAAAT	0.133

— the supplement of paper PMC3334620
